# Only some compounds are listed: those with a hit (about 1.3% of all), similar ones and a draw of the others.
# PERK inhibitor: human PERK inhibition, primary cell-based screen. CHO PERK-DD fusion, SEAP luminescence translation reporter. inhibition, % at 5.6 µM. 0.17% of 220,000 active. AID 1416;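 active = inhibition above the mean inhibition of all tested compounds plus 3 SD, set separately per screening campaign, cut at about 2.9% in these data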;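 note: PERK kinase domain activated by AP20187 dimerizer at 100 nM; 0% = DMSO with dimerizer and 100% = rapamycin at 8.4 µM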
# S1P3 antagonist: blocks the human S1P3 receptor; Q99500; AID 485; CHO S1P3 NFAT-BLA reporter, FRET fluorescence, antagonist mode; inhibition, % at 4.98 µM; 0.27% of 170,000 active;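 active = inhibition above the plate cutoff, the mean inhibition of test wells on that plate plus 3 SD, cut at about 28% in these data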;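 note: cells challenged with S1P at its EC80 of 0.8 µM; blue over green emission ratio from cleaved BLA substrate after 4 h stimulation; 0% = S1P-stimulated wells and 100% = unstimulated DMSO-only wells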
# S1P4 antag: blocks the human S1P4 receptor; O95977; S1P4-expressing cells, antagonist mode, reporter read-out; inhibition, % at 4.98 µM; 0.26% of 220,000 active; AID 1510; in the data active = inhibition above about 29%;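 note: 0% = wells stimulated with agonist and 100% = vehicle wells without agonist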
# m-calpain inh: calpain II (pig) inhibition; purified calpain II, fluorogenic peptide substrate, 30 min; inhibition, % at 16 µM; 0.37% of 220,000 active; AID 1236;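 active = inhibition above about 50%, limit read from the data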
# S1P4 agonist: activates the human S1P4 receptor | 0.35% of 220,000 active | AID 1509 | S1P4-expressing cell line, agonist reporter assay | O95977 | activation, % at 4.98 µM; in the data active = activation above about 11%;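 note: 0% = DMSO vehicle and 100% = reference agonist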
# * marks the source's active call; other numbers are inactive results; . = not tested or not shown.
SMILES,PERK inhibitor,S1P3 antagonist,S1P4 antag,m-calpain inh,S1P4 agonist
CCCCc1ccc(NC(=S)NCCc2ccc(F)cc2)cc1,0.4,-15.2,-3.5,17.1,0.8
Cc1cc(CNC(=O)c2cccnc2Cl)c2ccccc2n1,-0.1,-12.2,-2.1,-2.3,0.9
Fc1ccccc1COc1ccc(Br)cc1CNCc1ccncc1,-1.4,.,-12.0,57.3*,0.2
CCn1c(CNC(=O)Cc2ccc(OC)cc2)nnc1SCC(=O)Nc1nccs1,0.3,60.5*,-24.2,1.5,1.5
CCOc1ccc(CC(=O)OCn2nnc3ccccc3c2=O)cc1,0.6,-5.0,-12.8,65.9*,3.6
COc1ccc(S(=O)(=O)Nc2ccccn2)cc1OC,0.4,-17.3,-11.5,-3.7,1.3
CCCCCCSc1nnc(-c2cnn(-c3ccccc3)c2-n2cccc2)n1C,-1.8,.,-5.0,55.6*,2.2
CCN(CC)C(=O)c1[nH]cnc1C(=O)N[C@@H](CC(C)C)C(=O)OCc1ccccc1,0.5,2.4,-11.9,-8.9,1.7
COc1cc(CNc2nc(C)c([N+](=O)[O-])c(C)c2C#N)cc(OC)c1,-0.8,.,-11.7,65.8*,-1.4
CCn1c(SCc2ccc(F)cc2)nnc1C1CCN(S(=O)(=O)c2ccc(OC)cc2)CC1,0.5,.,-4.9,59.2*,-1.7
Nc1nnc(CC(=O)Nc2ccccc2)s1,3.0*,-17.1,-0.8,8.1,0.3
O=C(/C=C/c1ccc2c(c1)OCO2)Nc1cccnc1,-0.6,1.4,1.5,-164.9,1.2
CC(C)CCN1CCN(Cc2cccs2)CC1CCO (stereo not drawn),-0.2,-8.5,-19.0,18.0,-0.7
CN(C)c1ccc(C(=O)Nc2nc3c(s2)CCCC3)cc1,0.6,90.2*,2.3,0.6,-0.3
Cc1cc(NC(=O)c2ccc(Cl)cc2)c(C(C)C)cc1O,1.7,.,47.0*,22.0,-0.5
CCCn1cnc2c(=S)nc(N)[nH]c21,3.4*,-11.4,-1.2,10.4,0.2
O=C(NCCN1CCOCC1)c1ccc(N2CCCC2)c([N+](=O)[O-])c1,0.6,-2.5,-21.7,-3.2,-1.4
CCn1c(SCC(=O)NNC(=O)c2ccc(OC)cc2)nnc1-c1ccco1,1.0,-11.5,-6.6,-54.5,1.5
O=C(Nc1cnn(Cc2ccc(F)cc2)c1)c1cc2nc(-c3ccco3)cc(C(F)(F)F)n2n1,1.5,7.0,-15.4,90.8*,0.8
COc1ccc2[nH]c3c(=O)n(CCCCC(=O)NCCC(C)C)c(=S)[nH]c3c2c1,0.2,-25.6,-3.1,-5.3,-0.2
CC(=O)c1ccc(N/N=C2/CCCNC2=O)cc1,4.0*,-7.1,-0.2,27.6,-0.1
C=CCn1c(Sc2nc(C)cs2)nc2c1c(=O)[nH]c(=O)n2C,0.9,.,-13.4,53.2*,-1.0
CCC(C(=O)OCC(=O)Nc1ccc(C(N)=O)cc1)c1ccccc1 (stereo not drawn),0.2,6.2,4.0,-14.9,1.4
COc1ccc(Nc2nc(=O)c3cc([N+](=O)[O-])ccc3s2)cc1,1.0,-9.7,-14.1,60.2*,-0.2
CCn1c(CNC(=O)Cc2ccc(OC)cc2)nnc1SCC(=O)Nc1ccc(C(=O)O)cc1,0.1,-17.9,-4.2,0.2,-0.1
SMILES,PERK inhibitor,S1P3 antagonist,S1P4 antag,m-calpain inh,S1P4 agonist
CCCc1nnc(NC(=O)CCC(=O)N2CCN(S(=O)(=O)c3ccc(F)cc3)CC2)s1,1.2,0.1,3.6,7.2,0.0
O=S(=O)(/C(=C/c1ccc(C(F)(F)F)cc1)c1nc2ccccc2[nH]1)c1ccccc1,-0.7,8.0,92.2*,-20.2,-1.3
N#Cc1ccc(CO/N=C/c2ccccc2)cc1,0.7,-2.1,-5.1,22.7,-1.3
Cc1ccc(S(=O)(=O)Nc2nc3ccccc3nc2Nc2cccc(S(=O)(=O)N3CCCC3)c2)cc1,-0.9,-0.6,-2.2,-14.3,-0.1
COc1ccccc1C1CC(=O)NC(C)=C1C(=O)OC(C)C (stereo not drawn),0.8,-13.6,0.3,6.9,-0.7
CCOC(=O)C1(CCOc2ccccc2)CCN(Cc2ccc(-n3cccn3)cc2)CC1,-0.4,-13.0,2.6,-12.1,-0.4
COc1cccc(OC)c1-c1nn(-c2ncc(C(F)(F)F)cc2Cl)c(=O)o1,-0.5,-4.5,-14.8,-12.8,0.5
CC(C)(C)c1ccc(C(=O)NC(=S)Nc2nc3c(s2)CCCC3)cc1,1.4,-20.6,-9.3,-3.1,-0.7
O=[N+]([O-])c1cccc(S(=O)(=O)Nc2nc3ccccc3nc2Nc2cccc(S(=O)(=O)N3CCCCC3)c2)c1,0.7,-5.0,-13.6,82.0*,-1.2
Fc1ccccc1-c1nc(NCCCN2CCOCC2)c2ccccc2n1,-0.6,3.5,-5.5,-6.2,-1.5
COc1ccc(S(=O)(=O)Nc2cc(C)ccn2)cc1OC,-0.1,114.8*,-6.4,3.4,-0.3

# Screens: PubChem BioAssay, several laboratories
